According to the supplement of paper PMC10849652:
About 7,900 targets were measured; listed, in parts, are those with a hit and a random draw of the rest. About 0.6% of all pairs of compound and target were hits. Unmarked numbers belong to inactive results.

Tests used:
Experiment in all cases: log2 fold change, soluble protein after heating vs DMSO (PISA); higher = thermal stabilisation; K562 cells, 10 uM, 30 min; active = over 0.2 and 3.5 SD of the protein, either way, in both replicates (recomputed)
saracatinib = compound: CN1CCN(CCOc2cc(OC3CCOCC3)c3c(Nc4c(Cl)ccc5c4OCO5)ncnc3c2)CC1 [saracatinib]
Outline: (§1)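 Thermal stability values are relative to control samples and come from duplicates. They are expressed as log2 fold changes. For measurement, K562 cells (2×10^6 cells/mL) received 10 μM compound for 30 min, and aliquots were heated for 3 min over 48°C-58°C, pooled, and extracted at 4°C in PBS with 0.5% NP-40. Soluble protein, the supernatant after 21,000xg for 90 min, was quantified by TMTpro 16plex LC-MS/MS with equalised channel sums.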

sotrastaurin = compound: CN1CCN(c2nc(C3=C(c4c[nH]c5ccccc45)C(=O)NC3=O)c3ccccc3n2)CC1 [sotrastaurin]
Outline: as §1

alvocidib = compound: CN1CC[C@H](c2c(O)cc(O)c3c(=O)cc(-c4ccccc4Cl)oc23)[C@H](O)C1 [alvocidib]
Outline: as §1

Tubastatin A = compound: CN1CCc2c(c3ccccc3n2Cc2ccc(C(=O)NO)cc2)C1 [Tubastatin A]
Outline: as §1

[1] = compound: CNC(=O)C1=CC=CC=C1NC2=NC(=NC=C2Cl)NC3=C(C=C(C=C3)N4CCOCC4)OC
Outline: as §1

defactinib = compound: CNC(=O)c1ccc(Nc2ncc(C(F)(F)F)c(NCc3nccnc3N(C)S(C)(=O)=O)n2)cc1 [defactinib]
Outline: as §1

rucaparib = compound: CNCc1ccc(-c2[nH]c3cc(F)cc4c3c2CCNC4=O)cc1 [rucaparib]
Outline: as §1

[2] = compound: CNc1nc(-c2ccc3c(N)n[nH]c3c2)cc(N2C[C@@H](C(=O)NC3CCCCC3)CC[C@H]2C)n1
Outline: as §1

encorafenib = compound: COC(=O)N[C@@H](C)CNc1nccc(-c2cn(C(C)C)nc2-c2cc(Cl)cc(NS(C)(=O)=O)c2F)n1 [encorafenib]
Outline: as §1

[3] = compound: COC(=O)[C@H](CCSC)NC(=O)C1=C(C=C(C=C1)NC[C@H](CS)N)C2=CC=CC=C2
Outline: as §1

[4] = compound: COC1=CC=C(C=C1)CN2C=CC3=C2C=C(C=C3)C(=O)NO
Outline: as §1

filanesib = compound: CON(C)C(=O)N1N=C(c2cc(F)ccc2F)S[C@@]1(CCCN)c1ccccc1 [filanesib]
Outline: as §1

zotarolimus = compound: CO[C@H]1C[C@@H]2CC[C@@H](C)[C@@](O)(O2)C(=O)C(=O)N2CCCC[C@H]2C(=O)O[C@H]([C@H](C)C[C@@H]2CC[C@H](n3cnnn3)[C@H](OC)C2)CC(=O)[C@H](C)/C=C(\C)[C@@H](O)[C@@H](OC)C(=O)[C@H](C)C[C@H](C)/C=C/C=C/C=C/1C [zotarolimus]
Outline: as §1

idasanutlin = compound: COc1cc(C(=O)O)ccc1NC(=O)[C@@H]1N[C@@H](CC(C)(C)C)[C@](C#N)(c2ccc(Cl)cc2F)[C@H]1c1cccc(Cl)c1F [idasanutlin]
Outline: as §1

alisertib = compound: COc1cc(Nc2ncc3c(n2)-c2ccc(Cl)cc2C(c2c(F)cccc2OC)=NC3)ccc1C(=O)O [alisertib]
Outline: as §1

[5] = compound: COc1cc2nc(-c3cc(F)ccc3O)nc(N[C@@H]3CNC[C@H]3C(C)(C)O)c2cc1OC
Outline: as §1

gefitinib = compound: COc1cc2ncnc(Nc3ccc(F)c(Cl)c3)c2cc1OCCCN1CCOCC1 [gefitinib]
Outline: as §1

[6] = compound: COc1cccc2cc(-c3nc([C@H]4CC[C@H](C(=O)O)CC4)n4ncnc(N)c34)[nH]c12
Outline: as §1

lapatinib = compound: CS(=O)(=O)CCNCc1ccc(-c2ccc3ncnc(Nc4ccc(OCc5cccc(F)c5)c(Cl)c4)c3c2)o1 [lapatinib]
Outline: as §1

pictilisib = compound: CS(=O)(=O)N1CCN(Cc2cc3nc(-c4cccc5[nH]ncc45)nc(N4CCOCC4)c3s2)CC1 [pictilisib]
Outline: as §1

Sequence of UniProt Q5T5C0 (Q5T5C0 whole entry, looked up): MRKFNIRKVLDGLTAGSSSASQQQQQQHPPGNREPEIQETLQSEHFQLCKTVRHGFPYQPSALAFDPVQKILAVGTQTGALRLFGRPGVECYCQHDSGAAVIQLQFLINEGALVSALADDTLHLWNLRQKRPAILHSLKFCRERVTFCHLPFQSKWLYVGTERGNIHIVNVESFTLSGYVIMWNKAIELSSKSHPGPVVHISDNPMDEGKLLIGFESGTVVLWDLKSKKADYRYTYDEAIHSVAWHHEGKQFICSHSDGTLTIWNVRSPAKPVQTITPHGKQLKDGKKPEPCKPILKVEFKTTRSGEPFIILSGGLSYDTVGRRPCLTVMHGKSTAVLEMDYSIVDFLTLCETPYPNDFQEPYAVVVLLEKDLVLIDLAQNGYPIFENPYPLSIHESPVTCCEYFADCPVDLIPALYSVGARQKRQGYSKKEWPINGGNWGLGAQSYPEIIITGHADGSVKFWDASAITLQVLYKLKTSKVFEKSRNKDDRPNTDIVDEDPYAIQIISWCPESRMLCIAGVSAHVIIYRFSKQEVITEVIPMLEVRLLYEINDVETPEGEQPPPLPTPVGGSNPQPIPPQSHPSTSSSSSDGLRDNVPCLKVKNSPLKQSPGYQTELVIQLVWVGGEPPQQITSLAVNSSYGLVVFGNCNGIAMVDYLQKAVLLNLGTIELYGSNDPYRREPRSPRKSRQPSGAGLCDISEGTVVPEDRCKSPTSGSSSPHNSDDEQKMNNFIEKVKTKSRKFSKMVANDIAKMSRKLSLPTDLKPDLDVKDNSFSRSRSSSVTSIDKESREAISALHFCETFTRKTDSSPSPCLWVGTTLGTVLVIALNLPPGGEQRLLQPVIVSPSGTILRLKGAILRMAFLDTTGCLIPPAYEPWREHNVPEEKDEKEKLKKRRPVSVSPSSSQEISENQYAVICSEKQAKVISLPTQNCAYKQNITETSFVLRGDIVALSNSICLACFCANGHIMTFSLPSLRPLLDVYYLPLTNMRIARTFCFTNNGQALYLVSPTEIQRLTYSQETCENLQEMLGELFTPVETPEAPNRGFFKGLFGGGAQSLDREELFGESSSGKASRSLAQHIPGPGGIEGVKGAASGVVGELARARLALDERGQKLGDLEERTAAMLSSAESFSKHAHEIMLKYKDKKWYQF
Sequence of UniProt Q8IY18 (Q8IY18 whole entry, looked up): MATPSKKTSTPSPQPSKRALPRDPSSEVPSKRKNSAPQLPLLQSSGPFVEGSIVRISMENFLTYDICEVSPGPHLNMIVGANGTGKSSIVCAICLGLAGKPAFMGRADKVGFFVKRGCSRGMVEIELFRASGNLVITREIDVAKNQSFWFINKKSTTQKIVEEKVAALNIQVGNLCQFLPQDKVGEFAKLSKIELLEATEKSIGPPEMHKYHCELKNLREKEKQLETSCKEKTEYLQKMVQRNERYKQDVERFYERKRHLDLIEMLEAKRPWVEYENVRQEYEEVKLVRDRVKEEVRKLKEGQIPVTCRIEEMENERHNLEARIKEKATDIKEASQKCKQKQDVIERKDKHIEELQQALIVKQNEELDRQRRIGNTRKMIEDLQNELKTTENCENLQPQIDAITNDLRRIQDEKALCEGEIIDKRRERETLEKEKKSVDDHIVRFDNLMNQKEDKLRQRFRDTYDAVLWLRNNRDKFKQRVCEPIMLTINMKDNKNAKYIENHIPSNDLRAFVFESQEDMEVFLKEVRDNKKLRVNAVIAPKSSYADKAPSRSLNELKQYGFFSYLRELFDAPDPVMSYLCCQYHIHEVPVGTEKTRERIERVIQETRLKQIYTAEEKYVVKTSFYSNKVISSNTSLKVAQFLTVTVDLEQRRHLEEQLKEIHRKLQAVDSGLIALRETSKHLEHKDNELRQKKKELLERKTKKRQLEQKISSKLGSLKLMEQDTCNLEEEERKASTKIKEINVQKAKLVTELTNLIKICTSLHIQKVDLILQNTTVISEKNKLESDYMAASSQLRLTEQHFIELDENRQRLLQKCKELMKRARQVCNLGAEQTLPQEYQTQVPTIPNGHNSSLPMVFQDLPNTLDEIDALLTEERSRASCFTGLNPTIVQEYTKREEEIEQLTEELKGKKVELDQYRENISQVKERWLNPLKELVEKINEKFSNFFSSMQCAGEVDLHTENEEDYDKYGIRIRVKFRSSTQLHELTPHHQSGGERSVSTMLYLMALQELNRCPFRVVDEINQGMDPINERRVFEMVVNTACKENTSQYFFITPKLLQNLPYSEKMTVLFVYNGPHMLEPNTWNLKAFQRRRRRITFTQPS
Sequence of UniProt Q08945 (Q08945 whole entry, looked up): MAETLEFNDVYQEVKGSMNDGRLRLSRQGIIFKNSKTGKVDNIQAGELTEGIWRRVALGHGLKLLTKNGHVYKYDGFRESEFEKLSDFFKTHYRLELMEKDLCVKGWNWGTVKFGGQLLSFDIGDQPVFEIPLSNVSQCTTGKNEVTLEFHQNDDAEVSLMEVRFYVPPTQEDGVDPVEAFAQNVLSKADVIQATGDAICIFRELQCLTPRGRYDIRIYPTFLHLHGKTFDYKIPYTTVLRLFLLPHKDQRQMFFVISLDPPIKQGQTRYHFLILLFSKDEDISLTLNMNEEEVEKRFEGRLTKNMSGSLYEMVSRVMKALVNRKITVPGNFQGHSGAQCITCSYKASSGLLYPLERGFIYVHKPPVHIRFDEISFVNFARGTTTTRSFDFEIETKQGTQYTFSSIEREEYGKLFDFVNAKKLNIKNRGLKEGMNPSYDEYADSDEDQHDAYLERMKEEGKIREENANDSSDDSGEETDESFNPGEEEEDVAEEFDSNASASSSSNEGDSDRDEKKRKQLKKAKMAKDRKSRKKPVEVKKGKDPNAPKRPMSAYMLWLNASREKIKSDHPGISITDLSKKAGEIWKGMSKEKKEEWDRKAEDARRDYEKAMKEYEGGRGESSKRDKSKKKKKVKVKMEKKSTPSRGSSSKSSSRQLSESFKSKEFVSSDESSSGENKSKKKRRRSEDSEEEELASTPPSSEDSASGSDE
Sequence of UniProt O95149 (O95149 whole entry, looked up): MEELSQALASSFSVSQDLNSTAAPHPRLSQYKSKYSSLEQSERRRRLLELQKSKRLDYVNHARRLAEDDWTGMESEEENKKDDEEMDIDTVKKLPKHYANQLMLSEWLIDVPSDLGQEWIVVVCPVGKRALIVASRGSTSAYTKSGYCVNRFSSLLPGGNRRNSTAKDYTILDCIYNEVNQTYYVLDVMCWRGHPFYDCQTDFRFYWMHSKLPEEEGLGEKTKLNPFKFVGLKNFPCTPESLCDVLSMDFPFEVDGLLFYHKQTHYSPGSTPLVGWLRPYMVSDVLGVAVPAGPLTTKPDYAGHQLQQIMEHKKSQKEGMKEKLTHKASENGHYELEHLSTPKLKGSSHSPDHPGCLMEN
Sequence of UniProt Q15527 (Q15527 whole entry, looked up): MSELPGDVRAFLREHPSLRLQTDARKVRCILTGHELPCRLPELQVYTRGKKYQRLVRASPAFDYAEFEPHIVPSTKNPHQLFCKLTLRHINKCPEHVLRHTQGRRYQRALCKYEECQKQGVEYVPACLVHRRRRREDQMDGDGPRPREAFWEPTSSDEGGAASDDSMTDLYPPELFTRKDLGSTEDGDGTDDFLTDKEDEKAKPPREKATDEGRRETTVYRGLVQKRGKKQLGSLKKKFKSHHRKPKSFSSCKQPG
Sequence of UniProt Q4KMP7 (Q4KMP7 whole entry, looked up): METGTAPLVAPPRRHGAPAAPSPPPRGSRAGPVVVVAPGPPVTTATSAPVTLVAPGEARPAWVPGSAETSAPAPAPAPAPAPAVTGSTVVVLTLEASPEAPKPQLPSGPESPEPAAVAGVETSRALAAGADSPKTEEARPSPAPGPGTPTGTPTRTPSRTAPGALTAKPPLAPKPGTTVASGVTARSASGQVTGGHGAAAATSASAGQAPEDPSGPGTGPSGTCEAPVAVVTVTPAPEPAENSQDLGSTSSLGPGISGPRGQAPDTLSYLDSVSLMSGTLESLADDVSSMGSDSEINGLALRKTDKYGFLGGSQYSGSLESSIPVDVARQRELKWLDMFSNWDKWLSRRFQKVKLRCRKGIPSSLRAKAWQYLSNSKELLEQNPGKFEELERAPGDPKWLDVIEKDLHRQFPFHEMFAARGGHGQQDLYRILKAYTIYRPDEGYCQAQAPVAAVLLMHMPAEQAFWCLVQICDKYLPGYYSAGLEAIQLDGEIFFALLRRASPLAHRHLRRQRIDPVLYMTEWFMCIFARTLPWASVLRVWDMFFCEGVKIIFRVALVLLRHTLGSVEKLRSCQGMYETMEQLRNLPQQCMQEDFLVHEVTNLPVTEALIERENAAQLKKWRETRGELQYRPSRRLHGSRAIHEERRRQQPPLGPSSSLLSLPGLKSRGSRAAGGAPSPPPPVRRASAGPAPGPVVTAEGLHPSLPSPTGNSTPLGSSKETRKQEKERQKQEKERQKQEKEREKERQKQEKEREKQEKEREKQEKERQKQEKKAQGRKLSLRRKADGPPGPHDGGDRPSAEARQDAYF
Sequence of UniProt Q15582 (Q15582 whole entry, looked up): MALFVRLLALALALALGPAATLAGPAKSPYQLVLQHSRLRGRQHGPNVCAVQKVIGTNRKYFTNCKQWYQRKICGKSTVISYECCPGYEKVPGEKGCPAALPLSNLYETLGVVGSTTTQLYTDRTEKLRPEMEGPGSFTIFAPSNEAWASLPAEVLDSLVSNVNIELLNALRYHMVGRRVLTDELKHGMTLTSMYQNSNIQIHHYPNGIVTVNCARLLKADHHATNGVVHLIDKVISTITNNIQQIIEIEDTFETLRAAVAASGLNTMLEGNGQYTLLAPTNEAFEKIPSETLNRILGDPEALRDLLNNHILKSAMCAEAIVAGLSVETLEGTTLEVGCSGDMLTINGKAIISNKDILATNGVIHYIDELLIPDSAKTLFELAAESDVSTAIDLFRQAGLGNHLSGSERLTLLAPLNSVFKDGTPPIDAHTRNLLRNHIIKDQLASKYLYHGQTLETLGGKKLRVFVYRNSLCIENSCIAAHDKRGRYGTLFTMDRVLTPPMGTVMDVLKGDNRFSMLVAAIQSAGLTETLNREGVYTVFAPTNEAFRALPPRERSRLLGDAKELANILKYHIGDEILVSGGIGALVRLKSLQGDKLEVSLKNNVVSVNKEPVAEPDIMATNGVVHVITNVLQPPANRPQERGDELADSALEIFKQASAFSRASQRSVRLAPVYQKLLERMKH

Target | log2 fold change (saracatinib) | log2 fold change (sotrastaurin) | log2 fold change (alvocidib) | log2 fold change (Tubastatin A) | log2 fold change [1] | log2 fold change (defactinib) | log2 fold change (rucaparib) | log2 fold change [2] | log2 fold change (encorafenib) | log2 fold change [3] | log2 fold change [4] | log2 fold change (filanesib) | log2 fold change (zotarolimus) | log2 fold change (idasanutlin) | log2 fold change (alisertib) | log2 fold change [5] | log2 fold change (gefitinib) | log2 fold change [6] | log2 fold change (lapatinib) | log2 fold change (pictilisib)
TGFBI (UniProt Q15582) | 0.017 | 0.171 | 0.054 | -0.005 | -0.014 | -0.037 | -0.06 | -0.113 | 0.006 | 0.098 | 0.063 | -0.054 | -0.892 (active) | 0.084 | -0.012 | -0.003 | -0.029 | 0.15 | 0.018 | -0.083
STXBP5 (UniProt Q5T5C0) | -0.014 | 0.019 | -0.085 | 0.01 | -0.023 | -0.011 | -0.002 | -0.032 | 0.028 | -0.003 | -0.012 | -0.039 | 0 | -0.022 | -0.084 | 0.015 | -0.006 | 0.003 | 0.023 | -0.038
SMC5 (UniProt Q8IY18) | -0.005 | -0.075 | 0 | -0.034 | 0.056 | -0.05 | 0.015 | -0.046 | -0.045 | -0.014 | -0.055 | 0.009 | -0.032 | -0.081 | 0.047 | 0.009 | 0.034 | 0.028 | 0.018 | 0.024
SYNE2 isoform 2 (UniProt Q8WXH0) | -0.121 | -0.005 | 0.156 | 0.071 | -0.109 | 0.029 | -0.045 | 0.049 | -0.107 | -0.006 | 0.112 | 0.048 | -0.057 | -0.185 | -0.054 | 0.34 | 0.078 | -0.004 | -0.133 | 0.205
SSRP1 (UniProt Q08945) | 0.01 | -0.049 | -0.157 | 0.099 | -0.052 | -0.23 (active) | -0.038 | -0.045 | 0.048 | -0.05 | 0.118 | 0.023 | 0.036 | -0.005 | -0.037 | -0.05 | 0.028 | -0.014 | 0.008 | -0.026
SPTBN1 (UniProt Q01082) | -0.019 | -0.224 (active) | -0.03 | 0.042 | 0.048 | -0.125 | 0.084 | -0.047 | 0.064 | -0.057 | -0.037 | 0.102 | 0.045 | 0.053 | -0.073 | 0.02 | 0.084 | -0.076 | 0.031 | 0.007
SURF2 (UniProt Q15527) | 0.034 | -0.02 | 0 | 0.066 | -0.015 | -0.056 | -0.055 | -0.059 | -0.037 | -0.016 | 0.038 | 0.014 | 0.055 | 0.054 | -0.133 | 0.023 | 0.028 | -0.034 | 0.006 | -0.07
TBC1D10B (UniProt Q4KMP7) | -0.025 | -0.036 | -0.036 | 0.001 | -0.015 | -0.008 | 0.094 | 0.009 | 0.048 | -0.023 | -0.001 | 0.062 | 0.011 | 0.032 | -0.088 | -0.088 | 0.008 | -0.042 | 0.041 | -0.002
SPCS2 (UniProt Q15005) | -0.029 | -0.054 | -0.058 | -0.026 | 0.062 | -0.026 | -0.062 | 0.038 | 0.044 | 0.021 | 0.5 (active) | -0.061 | 0.018 | -0.039 | 0.008 | 0.092 | 0.03 | -0.021 | 0.002 | -0.006
SNUPN (UniProt O95149) | 0.052 | -0.069 | -0.061 | -0.036 | -0.019 | -0.056 | -0.027 | -0.04 | 0.021 | 0.028 | 0.001 | -0.09 | -0.007 | 0.05 | -0.013 | -0.05 | 0.014 | 0.005 | 0.019 | -0.021
SPINDOC (UniProt Q9BUA3) | 0.185 | -0.23 | 0.025 | -0.121 | -0.039 | 0.068 | 0 | -0.02 | 0.057 | 0.049 | 0.165 | 0.221 | -0.02 | 0.008 | -0.113 | 0.145 | 0.073 | 0.017 | -0.045 | -0.117
TFB2M (UniProt Q9H5Q4) | -0.029 | -0.031 | -0.082 | -0.012 | 0.02 | -0.06 | -0.013 | -0.054 | -0.002 | -0.001 | -0.044 | -0.074 | -0.001 | -0.055 | 0.011 | 0.006 | 0.002 | 0.037 | -0.001 | -0.021
TM9SF4 (UniProt Q92544) | -0.028 | 0.017 | -0.008 | -0.015 | 0.013 | 0.037 | 0.043 | -0.046 | 0.039 | -0.03 | 0.048 | -0.04 | 0.036 | 0.004 | -0.031 | -0.023 | 0.086 | 0.004 | 0.274 | -0.161
THRAP3 (UniProt Q9Y2W1) | 0.035 | 0.008 | 0.094 | 0.048 | -0.266 | -0.29 | -0.002 | -0.047 | -0.015 | 0.019 | 0.087 | 0.155 | -0.117 | 0.12 | -0.095 | -0.127 | 0.15 | 0.13 | 0.066 | 0.005
TFR2 (UniProt Q9UP52) | 0.007 | -0.031 | 0.029 | -0.053 | 0.006 | 0.029 | 0.029 | -0.129 | -0.015 | 0.009 | -0.066 | 0.011 | -0.06 | 0.035 | -0.04 | 0.011 | -0.035 | 0.041 | -0.011 | 0.05
